We go through 62 compounds from PubChem BioAssay AID686979 (National Center for Advancing Translational Sciences (NCATS), 2013).

SMILES strings stand for the structures. The campaign covered roughly 420,000 compounds. About 50,000 (12%) were called active. About 26% were inconclusive and are not listed. What follows is part of a selection rich in actives, with near analogues and random picks from the rest. A call without a number means that no potency is given here. Values without a mark were called inactive. Calls come from the whole dose curve; as a rule, active = well fitted inhibition curve with a large enough effect; inconclusive = small, poorly fitted or top-dose-only effect; inactive = flat fitted curve, though single readings scatter.
Potency is the fitted concentration of half-maximal effect.

A short description of this assay: qHTS for Inhibitors of human tyrosyl-DNA phosphodiesterase 1 (TDP1): qHTS in cells in presence of CPT. Note: nearly all actives have a fitted effect of over 55% in size. To be noted: chicken DT40 Tdp1-/-;hTDP1 cells + 20 nM CPT, ATP luminescence, 48 h; series mostly up to 46.2 µM. A digest of the protocol: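 Chicken DT40 Tdp1-/- cells stably complemented with human TDP1 were seeded at 400 cells/well in medium containing 20 nM camptothecin, exposed to pin-transferred compounds, and grown at 37 °C for at least 48 hr. Viability was read as ATP luminescence.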
Regarding `COc1ccc(CCNC(=O)CCCCCNC(=O)N2CCn3c2nc2ccccc23)cc1OC`, the Potency entry was “inactive”. On the same count and under the same terms, under `COc1ccccc1CNC(=O)COC(=O)c1sc(C)nc1C` stands “inactive”. As to `CCCc1nn(C)c2c(=O)[nH]c(-c3cc(S(N)(=O)=O)ccc3OCC)nc12`, the Potency entry is “inactive”. Same read-out and setting: next, `Cc1cc2nc(-c3ccco3)c(Cc3cccc(F)c3)n2c(C)c1Br`: 16.4 µM (active); `CCNC(=S)NNC(=O)C1CCN(Cc2ccccc2)CC1`: “inactive”. As to `O=C(Cc1ccsc1)N1CCN(S(=O)(=O)c2cc(C(F)(F)F)cc(C(F)(F)F)c2)CC1`, the Potency result was “inactive”. In the case of `COc1cc(-c2cccnc2)cc2c1OCCN(C(=O)Cc1csc(C)n1)C2`, the Potency entry is “inactive”.

Regarding `CC1=CCC2C(=O)N(c3cccc(C(=O)NC(C)c4ccccc4)c3)C(=O)C2C1` (configuration not stated), the Potency result is “inactive”. The same measure, in the same setting: under `O=C(NCc1ccc(Cl)cc1)c1ccc2c(c1)nnn2C1CCCC1` stands “inactive”; under `Cc1cc(NS(=O)(=O)c2ccc(NC(=O)c3cccc(OC(F)F)c3)cc2)nc(C)n1`, “inactive”. Consider `CSCC[C@H](NC(=O)OC(C)(C)C)C(=O)N/N=C/c1cc2ccc(C)cc2nc1Cl`, for which the Potency result is “inactive”. Same read-out and setting: next, `O=C(c1cccs1)N1C[C@H](n2cc(C3CC3)nn2)[C@@H](O)C[C@@H]1c1ccccc1`: “inactive”. As to `O=C(Nc1ccccc1)c1nnsc1S(=O)(=O)c1ccc(Cl)cc1`, the Potency is 4.61 µM (active). On the same count and under the same terms, next, `COC(=O)c1cc(NC(=O)CC2C(=O)NCCN2C(=O)c2ccc(F)cc2)cc(C(=O)OC)c1` (configuration not stated): “inactive”; `COc1cc(NC(=O)CCNC(=O)Cn2ccc3ccccc3c2=O)cc(OC)c1OC`: “inactive”; `CC1(OC(=O)CCc2ccccc2)C(=O)C=C2C=C(c3ccc(C#N)cc3)N(CCc3ccccn3)C=C2C1=O` (configuration not stated): “inactive”. Same read-out and setting: under `NC(=O)C1CCN(C(=O)COc2cccc3cccnc23)CC1` stands “inactive”. For `COc1cc2nc(Cl)nc(NC3CC3)c2cc1OC`, the Potency was 14.1 µM (active). Take `CC(NS(=O)(=O)c1ccc(Cl)cc1)C(=O)Nc1ccc2c(c1)OCCO2` (configuration not stated): the Potency entry is “inactive”.

Regarding `Cc1ncc2c(c1CNS(=O)(=O)N(C)C)CCN(C(=O)c1ccccc1F)C2`, the activity change, negative = growth inhibition was 12.2% [at 9.04 µM]. In the case of `CCN1C(=O)[C@@H]2[C@@H](c3ccc(-c4cccc(Cl)c4)cc3)N3CCC[C@@]3(C(=O)OC)[C@@H]2C1=O`, the Potency was 14.6 µM (active).

Turning to `O=C(COc1cccc2c1CCNC2=O)NC1CCCCC1`, the Potency entry was “inactive”.

For the compound `O=C(/C=C/c1c(F)cccc1Cl)Nc1nn[nH]n1`, the Potency result is “inactive”.

As to `CCOCCCNC(=O)c1cc2c(=O)n3ccccc3nc2s1`, the Potency result is “inactive”.

On to `COc1ccc2c(c1OC)C(=O)OC2Nc1nc(-c2ccccc2)cs1` (configuration not stated), for which the Potency was 2.31 µM (active). On the same count and under the same terms, next, `CC[C@@H](C)[C@H](NC(=O)CCc1c(C)c2cc3c4c(oc3c(C)c2oc1=O)CCCC4)C(=O)O`: “inactive”. Still for that read-out and setting: next, `COc1ccc(S(=O)(=O)N2CCOCC2)cc1NC(=O)COc1ccccc1`: “inactive”.

Regarding `CCOc1ccc(CCNC(=O)CN2C(=O)NC3(CCc4ccccc43)C2=O)cc1OCC` (configuration not stated), the Potency result is “inactive”. Turning to `Cc1cccc(NC(=O)c2nc(S(=O)(=O)Cc3ccccc3)ncc2Cl)c1`, the Potency is 0.92 µM (active). With `CCOc1ccc(/C=N\NC(=O)c2c(C)nc3cc(C)ccn23)cc1`, the Potency result was “inactive”. On the same count and under the same terms, under `COc1ccc(C2=NS(=O)(=O)N(C)C(C(=O)N3CCCCC3)=C2)cc1` stands “inactive”. `COc1ccc(NC(=O)Cn2c(-c3ccc(OC)cc3)cn(-c3ccc(C)cc3)c2=O)cc1`: the Potency result is “inactive”. As to `O=C(c1cn2ccccc2n1)N1CCc2c([nH]c3ccccc23)C1c1ccccn1` (configuration not stated), the Potency result was “inactive”.

Regarding `CCc1ccc(NC(=O)c2cc(S(=O)(=O)N3CCCC(C)C3)cn2C)cc1` (configuration not stated), the Potency result was “inactive”. Still for that read-out and setting: under `CC1(C(=O)NCCc2c[nH]c3ccccc23)C=CC2(CCCCC2)N1C(=O)c1ccccc1` (configuration not stated) stands 18.4 µM (active).

In the case of `CCCCCn1c(=O)[nH]c2cc(C(=O)Nc3cc(C)cc(C)c3)ccc2c1=O`, the Potency is 4.11 µM (active). The same measure, in the same setting: under `C[C@H](NC(=O)CC[C@H]1O[C@@H](n2ccc(=O)[nH]c2=O)[C@H](O)[C@@H]1O)c1cccc2ccccc12` stands “inactive”; under `CC(C)=CCN1CCN(Cc2ccc(Oc3ncccn3)cc2)CC1CCO` (configuration not stated), “inactive”. `COc1cc(C(=O)N2CCN(S(=O)(=O)c3ccc(C(C)C)cc3)CC2)ccc1OCC(=O)N1CCOCC1`: the Potency entry is “inactive”. The same measure, in the same setting: under `COC(=O)c1cc(NC(=O)CCS(=O)(=O)c2cc(Br)cc3c2N(C(=O)C2CC2)CC3)cc(C(=O)OC)c1` stands “inactive”. Turning to `CC(=O)c1ccc(N2CCN(S(=O)(=O)c3ccc4c(c3)CC(=O)N4C)CC2)cc1`, the Potency entry was “inactive”.

For the compound `CC1CCN(c2oc(-c3ccccc3F)nc2C#N)CC1`, the Potency was 16.4 µM (active). As to `Cc1cccc2c1cnn2C(=O)CCC(=O)NC1CCCCC1`, the Potency entry was “inactive”. Regarding `COc1ccccc1-n1c(C)nc2cc(C(=O)NCc3ccc4c(c3)OCO4)ccc21`, the Potency entry was “inactive”. For `Cc1cnc(CNc2nc(-c3cccnc3)nc3ccccc23)cn1`, the Potency result was “inactive”. Turning to `COCCCNc1nc2c(-c3cccc(C)c3)nnn2c2ccc(Cl)cc12`, the Potency is 11.6 µM (active). On the same count and under the same terms, under `Fc1ccc(-c2nc(Nc3cccc(Cl)c3)nc3c2COc2ccccc2-3)cc1` stands “inactive”; under `CC1CCCCC1NC(=O)/C(C#N)=C/C=C/c1ccccc1[N+](=O)[O-]` (configuration not stated), 10.3 µM (active); under `NC(=O)C1CCN(CC(O)CSc2ccc(F)cc2)CC1` (configuration not stated), “inactive”. Turning to `Cc1ccc(NC(=O)c2cc([N+](=O)[O-])ccc2Cl)c(O)c1`, the Potency entry is “inactive”. As to `O=C(Nc1nnc(-c2ccc(F)cc2)s1)c1c(F)cccc1Cl`, the Potency result was “inactive”. Take `CCOc1c(Nc2cccc(Cl)c2)c(=O)c1=O`: the Potency entry was “inactive”. Still for that read-out and setting: under `COC(=O)COc1ccc(C2NC(=O)NC(C)=C2C(=O)NCc2ccccc2)cc1OC` (configuration not stated) stands “inactive”; under `COC(=O)C1=C(c2ccccc2)c2ccccc2S(=O)(=O)N1CC(=O)Nc1ccccc1C(F)(F)F`, “inactive”.

As for `S=c1[nH]nc(-c2cccs2)n1/N=C/c1cccs1`, the Potency result is “inactive”. For `FC(F)(F)c1nnc2ccc(N3CCN(c4ccccc4)CC3)nn12`, the Potency entry was “inactive”. The same measure, in the same setting: under `Cc1ccc(-c2nn(CC(C)(C)C)c3ncnc(N)c23)cc1` stands 6.68 µM (active). On the same count and under the same terms, next, `COc1cccc(CNC(=O)C2CCN(S(=O)(=O)c3ccc4c(ccn4C)c3)CC2)c1`: “inactive”.

Turning to `CC(=O)c1nc2ccccc2n1Cc1ccccc1`, the Potency entry is “inactive”. The same measure, in the same setting: next, `CCc1nc2c(OCC(N)=O)cccn2c1N(C)C(=O)c1ccc(OC)cc1`: “inactive”. With `CC(=O)c1ccc(NC(=O)C(C)OC(=O)c2ccc(NS(=O)(=O)c3ccc4[nH]c(=O)[nH]c4c3)cc2)cc1` (configuration not stated), the Potency entry was “inactive”. The same measure, in the same setting: under `O=C(Nc1cc(S(=O)(=O)N2CCOCC2)ccc1N1CCOCC1)c1c(F)cccc1Cl` stands “inactive”.
